Shown are actives, neighbours in structure and some others; about 19% of the full set was active somewhere.
HepG2 tox: kills HepG2 cells in TGF-b inhibitor counter-screen | HepG2 CAGA-GFP viability, ATP luminescence, 18 h | Potency, µM (titrated, usually from 46.1 µM), usual class: cytotoxic | 410,000 tested, 0.76% active | AID 588856
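HepG2 CAGA-GFP cells (1000/well, DMEM with 1% FBS) received compound, then TGF-beta at 500 pg/mL final, and were incubated 18 hours at 37 degrees C. Viability was read by CellTiter-Glo luminescence. Media-only wells were set as complete cell-killing and DMSO as no toxicity.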
DT40 TDP1 no CPT: qHTS for Inhibitors of human tyrosyl-DNA phosphodiesterase 1 (TDP1): qHTS in cells in absence of CPT. AID 686978, 2013. 420,000 tested, 15% active. DT40 Tdp1-/- hTDP1 cells, no CPT, ATP luminescence, 48 h. Potency, µM (top dose mostly 46.2 µM), hits mostly inhibitors; note: nearly all actives have a fitted effect of over 55% in size
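Chicken DT40 Tdp1-/- cells complemented with human TDP1, screened without camptothecin (DMSO vehicle only), 400 cells/well. Compounds pin-transferred, cells incubated at 37 °C for at least 48 hr. Growth read as ATP-dependent luminescence (CellTiter-Glo, 30 min at RT).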
DT40 TDP1 CPT: DT40-hTDP1 cell growth loss with CPT; chicken DT40 Tdp1-/-;hTDP1 cells + 20 nM CPT, ATP luminescence, 48 h; Potency, µM (top dose mostly 46.2 µM), usual class: inhibitors; 420,000 tested, 12% active; AID 686979; note: nearly all actives have a fitted effect of over 55% in size
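Cell growth measured by CellTiter-Glo luminescence after a minimum 48 h, 37 C compound exposure with 20 nM CPT in Tdp1-knockout DT40 cells stably expressing hTDP1, seeded 400/well; qHTS titration format.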
TDP1 block: inhibitors of human tyrosyl-DNA phosphodiesterase TDP1 | AID 485290 | recombinant TDP1, AlphaScreen DNA substrate cleavage | 350,000 tested, 0.28% active | Q9NUW8 | Potency, µM (top dose mostly 130 µM), usual class: inhibitors; note: nearly all actives have a fitted effect of over 40% in size
Target sequence (Q9NUW8 whole entry, looked up): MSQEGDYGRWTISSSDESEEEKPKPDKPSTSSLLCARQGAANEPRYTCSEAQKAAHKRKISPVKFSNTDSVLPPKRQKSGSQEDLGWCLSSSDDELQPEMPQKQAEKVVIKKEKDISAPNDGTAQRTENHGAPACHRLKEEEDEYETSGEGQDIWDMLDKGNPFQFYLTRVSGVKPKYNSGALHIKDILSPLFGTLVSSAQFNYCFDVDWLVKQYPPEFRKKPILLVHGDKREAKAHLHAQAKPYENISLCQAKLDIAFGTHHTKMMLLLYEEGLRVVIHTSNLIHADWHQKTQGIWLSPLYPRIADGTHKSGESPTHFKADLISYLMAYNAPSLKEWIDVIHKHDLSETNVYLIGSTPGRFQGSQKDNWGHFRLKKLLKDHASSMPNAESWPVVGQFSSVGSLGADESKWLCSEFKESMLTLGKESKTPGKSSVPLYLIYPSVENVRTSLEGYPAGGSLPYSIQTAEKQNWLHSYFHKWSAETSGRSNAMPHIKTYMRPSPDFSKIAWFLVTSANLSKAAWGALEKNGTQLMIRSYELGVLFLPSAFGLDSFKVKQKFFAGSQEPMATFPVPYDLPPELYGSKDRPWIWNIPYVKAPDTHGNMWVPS
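Here, a 5' biotin and 3' phosphotyrosine-FITC DNA oligonucleotide reports Tdp1 activity: intact substrate bridges AlphaScreen beads, while cleavage leaves a 3' phosphate and drops signal. All incubations at room temperature.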
TGFb inhibitor: blocks TGF-b signaling. HepG2 CAGA-GFP TGF-b/SMAD3 reporter, GFP fluorescence, 18 h; TGF-beta stimulated, 500 pg/mL final. Potency, µM (series often up to 46.1 µM), most hits filed as inhibitors. 410,000 tested, 1.2% active. AID 588855; note: nearly all actives have a fitted effect of over 65% in size
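Smad-responsive CAGA-GFP expression was quantified in HEPG2 cells exposed to compounds and 500 pg/mL final TGF-beta for 18 h at 37 degrees C; unstimulated wells defined full inhibition.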
IL-1B inflam inh: blocks inflammasome-driven IL-1 beta release. THP-1 LPS/ATP IL-1B secretion, AlphaLISA, 16 h; stronger effect = lower value. activity change, % at 57.5 µM. 360,000 tested, 4.7% active; in the data active = activity change below about -50%; inconclusive = mostly about -30% to -49%
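Secreted IL-1B measured by AlphaLISA bead assay after 16 h compound exposure of THP-1 cells; compounds (final up to 57.5 uM) added 1 h before LPS (250 ng/mL) and ATP (1.25 mM) stimulation; lower signal means less secretion.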
Numbers stand for hits; . = inactive; ? = inconclusive; / = not tested or not shown; [ ] = another dose, or the depositor's remark. Unless noted, calls come from the whole dose curve; as a rule, active = well fitted curve in the direction sought with a large enough effect; inconclusive = small, poorly fitted or top-dose-only effect, or another doubt; inactive = no such curve, though single readings can be large; an effect the other way counts as inactive or inconclusive.

SMILES	HepG2 tox	DT40 TDP1 no CPT	DT40 TDP1 CPT	TDP1 block	TGFb inhibitor	IL-1B inflam inh
COc1ccccc1-c1nnc(SC(C(=O)c2c[nH]c3ccccc23)c2ccccc2)n1C (configuration not stated)	.	16µM	21µM	.	?	-51
CCOc1ccccc1NC(=O)CN1C(=O)COc2ccc(S(=O)(=O)Nc3ccccc3)cc21	.	18µM	16µM	.	?	/
COCCNC(=O)CCCn1c(=O)c2ccccc2n(Cc2ccccc2C#N)c1=O	.	.	.	/	.	.
CCOc1ccccc1NC(=O)CN(CCc1ccccc1)S(=O)(=O)c1ccc(C)cc1	.	16µM	?	.[12.3 µM]	.	/
COc1cc2c(cc1OC)C(COc1ccc3c(C)cc(=O)oc3c1)N(C(=O)Cc1ccccc1)CC2 (configuration not stated)	.	?	?	.	.	/
O=[N+]([O-])c1ccc(C=Nc2cccc3ccccc23)s1	25µM	21µM	21µM	.	16µM	-97
CSc1ccc(/C=C(\C#N)C(=O)NC2CCCCC2)cc1	.	20.6µM	?	.	.	.
Cc1ccccc1N1CC(=O)N(c2ccccc2C)CC1=O	.	.	.	.	.	.
Cc1ccc(C)n1-c1ccc(C(=O)O)cc1	/	/	/	7.94µM	/	/
Cc1ccc(C)c(NC(=O)CCc2c(C)n(C)c3cc(-c4ccccc4C)nn3c2=O)c1	.	15µM	21µM	.	?	/
Cc1nc2ccccc2c2oc(C(=O)Nc3ccc4c(c3)OCCO4)cc12	.	14.6µM	14.6µM	.	.	.
COc1ccc(OC)c(C2c3c(-c4ccc(Br)cc4)n[nH]c3C(=O)N2c2ccc(Cl)cc2)c1 (configuration not stated)	11.2µM	?	?	.	3.98µM	/
Cn1cccc1C(=O)N1CCC[C@@]2(CCN(c3ccccc3)C2)C1	/	26µM	?	/	/	/
O=C(CCn1nnc2ccccc21)NNC(=O)C1CCCCC1	.	.	.	.	.	.
COc1ccc(OC)c(N(CCN2C(=O)c3ccccc3C2=O)C(=O)CCl)c1	.	21µM	?	/	?	-104
CSc1ncccc1C(=O)NNc1cc(Cl)ccc1Cl	.	.	.	/	.	.
O=C1C2C3C=CC(C3)C2C(=O)N1c1cccc(-c2nc3ccccc3o2)c1 (configuration not stated)	.	.	.	.	.	.
COc1cccc(OC)c1OCCN1CCC(C(=O)NC(c2ccccc2)c2ncccc2C)CC1 (configuration not stated)	.	?	?	/	.	.
Cc1ccc(Cn2c(CNS(=O)(=O)c3ccc(F)c(Cl)c3)nc3cccnc32)cc1	.	.	.	.	.	/
CC(=O)N1CCN(C(=O)C(Cc2ccccc2)NC(=O)c2ccccc2)CC1 (configuration not stated)	.	.	.	.	.	.
CN(CC(=O)Nc1cc(S(=O)(=O)N2CCCCCC2)ccc1Cl)Cc1ccc2c(c1)OCO2	.	?	16µM	.	.	.
OC(Cc1ccccc1)c1ncc(-c2ccc3ccccc3c2)[nH]1 (configuration not stated)	.	23µM	?	/	.	.
CC(NC(=O)CSc1ccc(S(=O)(=O)N2CCOCC2)cn1)c1ccc(Cl)cc1Cl (configuration not stated)	.	.	?	/	.	.
COc1ccc(/C=C/C(=O)NC(=S)NNC(=O)Cc2cccs2)cc1OC	.	?	16µM	.	.	.
CC(C)(C)c1ccc(S(=O)(=O)NCc2ccc(C(=O)NCc3ccccn3)cc2)cc1	.	18.4µM	20.6µM	.	.	.
SMILES	HepG2 tox	DT40 TDP1 no CPT	DT40 TDP1 CPT	TDP1 block	TGFb inhibitor	IL-1B inflam inh
COc1ccc(O)c(C2Nc3ccccc3C(=O)N2Cc2ccccc2)c1 (configuration not stated)	/	/	/	.	/	/
Oc1ccc(C=NN=C2c3ccccc3-c3ccccc32)c(O)c1	.	15µM	?	/	?	-58
CC(=O)CCOC1CCCCO1 (configuration not stated)	/	/	/	.	/	/
CS(=O)(=O)N1CCCC(C(=O)Nc2ccc(F)cc2)C1 (configuration not stated)	.	.	.	/	.	.
COc1ccc(CNC(=O)c2ccc(N3CCCC3)c(NC(=O)NCc3ccc(C)cc3)c2)cc1	.	?	16µM	.	.	/
COc1cc(CCCN2C(=O)C(=O)NC[C@@H]2Cc2ccc(O)cc2)cc(OC)c1OC	.	.	.	.	.	.
O=C(COc1ccc(F)cc1)NCCCn1ccnc1	.	.	.	.	.	.
c1csc(C2Nc3cccc4cccc(c34)N2)c1	.	?	16µM	.	.	.
CCN(Cc1ccccc1)S(=O)(=O)c1cc(C(=O)NC(C)C2CC3CCC2C3)ccc1OC (configuration not stated)	.	14.6µM	16.4µM	.	?	.
CC1CCc2c(sc3ncnc(SC(C)C(=O)NCC4CCCO4)c23)C1 (configuration not stated)	.	21µM	26µM	.	.	.
NC(=S)N/N=C/c1ccc2ccccc2c1	.	23µM	23µM	.	.	.
Cc1ccccc1-n1c(SCc2ccc(Cl)cc2)nc2[nH]ncc2c1=O	.	18µM	16µM	.	?	/
CC(Nc1ccc(-c2nc(-c3ccncc3)no2)cc1[N+](=O)[O-])c1ccccc1 (configuration not stated)	.	.	.	.	.	/
Cc1ccc(N=Nc2c(O)c3ccccc3[nH]c2=O)c(S(=O)(=O)N(C)C)c1	/	/	/	.	/	/
CCCNC(=O)OC[C@H]1O[C@@H](CCO/N=C2/[C@H]3O[C@@H]3[C@@H](O)[C@H]3[C@H]2CCn2c(=O)n(-c4ccccc4)c(=O)n23)C=C[C@@H]1Oc1ccc(OC)cc1	/	/	/	.[21 µM]	/	/
CC(C)(C)c1ccc(Cn2c(=N)n(CC(O)c3ccco3)c3ccccc32)cc1 (configuration not stated)	.	2.59µM	2.59µM	.	15.8µM	-67.4
Cn1c(-c2ccccc2F)cc2onc(-c3ccccc3)c2c1=O	.	?	?	/	?	?
CCn1c(=O)c2cc(C(=O)Nc3cc(OC)c(OC)c(OC)c3)sc2c2ccccc21	.	6.5µM	9.2µM	.	.	/
Cc1nc(N)nc(N)c1/C=C/C(C)(C)c1ccc(Cl)cc1	.	0.033µM	?	.	?	-106
CCn1c(=O)c2c(nc3n2CCCN3Cc2ccccc2)n(C)c1=O	.	?	.	/	?	.
CNC(=S)N/N=C/c1c(C)c(C(=O)c2ccc(F)cc2)n2ccccc12	.	?	?	/	.	.
Cc1ccccc1COC(=O)c1cc([N+](=O)[O-])ccc1N1CCOCC1	.	?	?	.	.	.

Source: PubChem
